From PubChem BioAssay (NCI)
Several values for one entry are separate records, joined by “and”; a condition that tells them apart may be missing. Equal entries are not always repeated. The panel holds about 83,000 compounds, 20% with a hit somewhere; the sample as a whole holds those more often.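 Method: cells in 96-well plates; compound added at one concentration; 48 h incubation; percent growth measured; values under 10 scored active.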 A number with no mark means an inactive call. Activity calls are given as the source filed them.

The compounds below were run on MDA-MB-468 breast (assay: NCI-60 one-dose screen, 48 h (100 = growth as untreated, 0 = no growth, -100 = all killed)). Conditions: 10 µM unless noted.

Q: With `O=C1NC(=O)C(Cn2cnc3ccccc32)N1` (configuration not stated) as the compound, how does the growth read?
A: 99%

Q: Which growth does the source give for `CCOC(=O)c1csc(N)n1` here?
A: 95.6% and 91.5%

Q: With `COc1cc2c(cc1OC)C(Sc1ccc(Cl)cc1)c1c(nc(N)c(C#N)c1N)O2` (configuration not stated) as the compound, how does the growth read?
A: -23.6% (active)

Q: How did the growth turn out when `CC(=O)OC[C@]12CC[C@@H](/C(C)=N/O)[C@@H]1[C@H]1CC[C@@H]3[C@@]4(C)CCCNC(C)(C)[C@@H]4CC[C@@]3(C)[C@]1(C)CC2` was run?
A: 54.1%

Q: `COc1ccc(C2=NN(C(N)=S)C(c3ccc4c(c3)OCO4)C2)cc1` (configuration not stated) was tested. Which growth did it give?
A: -0.33% (active)

Q: Which growth does the source give for `COc1ccc(C[C@H](N)C(=O)N[C@@H]2[C@@H](CO)OC(n3cnc4c(N(C)C)ncnc43)[C@@H]2O)cc1` (some centres not stated) here?
A: -70.8% (active)

Q: Which growth does the source give for `COc1ccc(-c2nn(-c3cccc(Cl)c3)cc2-c2cc(-c3ccccc3)[nH]c(=O)c2C#N)cc1` here?
A: 16.4%

Q: With `NC(N)=Nc1ccc(Oc2cccc(Nc3cccc(C(F)(F)F)c3)c2)cn1` as the compound, how does the growth read?
A: -37.1% (active)

Q: How did the growth turn out when `COc1ccc2[nH]c(=O)c(CN3CCN(c4nccc(-c5ccc(Cl)cc5)n4)CC3)cc2c1` was run?
A: 88.6%

Q: `Oc1cccc2ccc(N/N=C/c3cc(CN4CCOCC4)c(O)c4ncccc34)nc12` was tested. Which growth did it give?
A: -24.6% (active)

Q: With `Cn1c2ccccc2c2c(OC(=O)c3ccccc3)c3c(nc21)-c1ccccc1C3` as the compound, how does the growth read?
A: 100%

Q: With `S=c1cc(S)c2cc(Br)ccc2[nH]1` as the compound, how does the growth read?
A: 104%

Q: With `COc1cc(NC(=O)c2cc(O)c(CC=C(C)C)c(O)c2)cc2c1O[C@]1(C)CC[C@@H](O)C(C)(C)[C@H]1C2` as the compound, how does the growth read?
A: 30.8%

Q: `COc1cccc(-c2nn(-c3ccccc3)cc2-c2ccnc(NCCCO)c2)c1` was tested. Which growth did it give?
A: 23.8%

Q: With `CN1Cc2c(cc(CN3CCCCC3)n2C)C(c2ccc(Br)cc2)C1` (configuration not stated) as the compound, how does the growth read?
A: 56.2%

Q: With `O=C1/C(=C\c2cn(Cc3ccccc3)c3ccc(Br)cc23)c2ccccc2N1c1c(Cl)cccc1Cl` as the compound, how does the growth read?
A: 84.1%

Q: With `O=C1/C=C/[C@@H](O)[C@@H]2C[C@@H](O)C[C@H]2/C=C/CCC[C@H](CCO)O1` as the compound, how does the growth read?
A: -54.5% (active)

Q: `CC12CCC(/C(=C/NNc3ccc([N+](=O)[O-])cc3[N+](=O)[O-])C1=O)C2(C)C` (configuration not stated) was tested. Which growth did it give?
A: 45%

Q: For `O=C(Nc1ccc(Cl)cc1Cl)Nc1ccc(-c2cccnc2)cc1N1CCC(CO)CC1`, which growth is on record?
A: 23%

Q: `O=C(/C=C/c1ccc(C(F)(F)F)cc1)c1ccc(Nc2nc(NCCO)nc(NCCO)n2)cc1` was tested. Which growth did it give?
A: 19.9%

Q: Which growth does the source give for `Cc1c(Cn2cc(COc3ccc(Br)cc3)nn2)c(C)c(Cn2cc(COc3ccc(Br)cc3)nn2)c(C)c1Cn1cc(COc2ccc(Br)cc2)nn1` here?
A: 109%

Q: How did the growth turn out when `Clc1ccc(OCc2nc(-c3ccccc3)n[nH]2)c(Cl)c1` was run?
A: 99.1%

Q: With `Cc1ncn(-c2ccc(/C=N/Nc3ccnc4cc(Cl)ccc34)cc2)c1C` as the compound, how does the growth read?
A: -21.4% (active)

Q: How did the growth turn out when `Cc1cc2nc(C(Cl)Cl)nc(-c3ccco3)n2n1` was run?
A: -34% (active)

Q: Which growth does the source give for `CCN(C(=O)CCl)C(C)(C)C(SSSC(c1ccc(Cl)cc1)C(C)(C)N(CC)C(=O)CCl)c1ccc(Cl)cc1` (configuration not stated) here?
A: 5.76% (active)

Q: How did the growth turn out when `C/C=C/C/C=C/[C@H](C)C[C@H](O)[C@@H]1C[C@@H]2O[C@H]2/C=C/[C@H](O)[C@@H](O)/C=C/C[C@H](C)CC(=O)O1` was run?
A: 99.5%

Q: With `CCN1CCN(C(=O)[C@@]2(C)CC[C@]3(C)CC[C@]4(C)C(=CC(=O)[C@@H]5[C@@]6(C)CC[C@H](OCCC#N)C(C)(C)[C@@H]6CC[C@]54C)[C@@H]3C2)CC1` as the compound, how does the growth read?
A: 90.9%

Q: For `CC1=CC=C(NC(=O)/C=C/c2ccccc2)CC1Nc1nccc(-c2cccnc2)n1` (configuration not stated), which growth is on record?
A: 3.07% (active)

Q: Which growth does the source give for `Nc1c(C(=O)Nc2ccccn2)sc2nc3c(cc12)CCCCC3` here?
A: 27.7%

Q: `CCS(=O)(=O)N1CCN(c2ccc(Nc3ncc(C(N)=O)c(NC4CC4)n3)cc2)CC1` was tested. Which growth did it give?
A: 42.2%

Q: With `NNC(=O)c1ccccc1N` as the compound, how does the growth read?
A: 94.8%

Q: For `COc1cc2nc(-c3ccc(C(F)(F)F)cc3)cc(OCCN3CCCC3)c2cc1OC`, which growth is on record?
A: 89.4%
